In the supplement of paper PMC12636033:
± gives the standard deviation of the averaged measurements. The full ranking holds about 33,000 sequences; the median of “E-score (rank enrichment, -0.5 to 0.5)” is about -0.0068, and the highest 2% start at about 0.24. The full list was thinned out, with the highest values kept by preference.

System: muMax20 (Max(13-93) K31hArg/K57hArg, M65Nle)
Assay: PBM 8-mer E-score (E-score (rank enrichment, -0.5 to 0.5)); higher = stronger preferential binding
Method: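 Protein binding microarray (universal PBM chip covering all 10-mers in fixed probe flanks) with chemically synthesized human Max(13-93) bHLH-LZ analogs (not full-length Max) bearing noncanonical residues (hArg, Tha, Aib, Nle at 65) and aromatic Cys staples. Read-out per 8-mer (and its reverse complement): E-score (rank-based enrichment, -0.5 to 0.5) and Z-score of median probe intensity.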

| Sequence | PBM 8-mer E-score |
| --- | --- |
| CTAATGTA | 0.1481 ± 0.0014 |
| CTACTATA | 0.249 ± 0.062 |
| CATATATG | 0.259 ± 0.017 |
| AACCAGTT | 0.0717 ± 0.038 |
| AAATATAT | 0.2435 ± 0.0013 |
| ATGGGATC | 0.0291 ± 0.075 |
| GACGTGAA | -0.111 ± 0.032 |
| CGGTTCAC | -0.245 ± 0.053 |
| AACTGGGT | -0.078 ± 0.061 |
| AAACCCCG | 0.193 ± 0.062 |
| ATATCGCG | 0.0599 ± 0.043 |
| AACATTGG | -0.0243 ± 0.2 |
| GATATTAA | 0.134 ± 0.028 |
| AAAGTCCG | -0.148 ± 0.0098 |
| CAAGCTGA | -0.175 ± 0.11 |
| AATAACAC | 0.122 ± 0.0046 |
| ACGCGTGG | 0.183 ± 0.12 |
| TTAACTAA | 0.184 ± 0.11 |
| AGTCGACT | 0.176 ± 0.13 |
| CGAATATA | 0.237 ± 0.065 |
| CCAATAAA | 0.266 ± 0.026 |
| ATGCCAAA | 0.111 ± 0.027 |
| ACGTTTAT | 0.0742 ± 0.017 |
| AACGAATT | 0.236 ± 0.0088 |
| TGCGGCAA | 0.0884 ± 0.051 |

| Sequence | PBM 8-mer E-score |
| --- | --- |
| CTACCGCC | -0.156 ± 0.014 |
| GACATACA | 0.167 ± 0.11 |
| ATGGATCG | -0.294 ± 0.055 |
| AGCGTGAT | 0.25 ± 0.013 |
| CCGTGCCG | -0.206 ± 0.017 |
| GGGCTTGA | -0.165 ± 0.025 |
| ATAAACAA | 0.27 ± 0.049 |
| ACGAAAAG | 0.154 ± 0.00054 |
| CAGAGTGA | 0.00192 ± 0.0028 |
| CGGAGCAC | -0.157 ± 0.021 |
| CACGTGTC | 0.448 ± 0.053 |
| CTGATATA | 0.0184 ± 0.051 |
| CGGCGGAA | -0.0106 ± 0.03 |
| ACTGAATA | 0.0784 ± 0.014 |
| AGATAGAG | -0.0243 ± 0.056 |
| ACCATATG | 0.159 ± 0.02 |
| GTGTTGTA | 0.164 ± 0.016 |
| CTCAGACA | 0.044 ± 0.035 |
| TTATTGAA | 0.3 ± 0.045 |
| CTTTGAAA | 0.159 ± 0.0086 |
| AAACTTGC | 0.203 ± 0.058 |
| CACCCCAA | 0.206 ± 0.015 |
| GATAGCAC | 0.0754 ± 0.042 |
| CACATGGC | 0.269 ± 0.088 |
| GAGTGCCC | -0.0978 ± 0.005 |

| Sequence | PBM 8-mer E-score |
| --- | --- |
| ATGCCCAG | -0.219 ± 0.063 |
| AAGTGTCG | 0.0406 ± 0.12 |
| AAACAAAC | 0.154 ± 0.025 |
| CTGTTTAC | 0.106 ± 0.041 |
| CCTTTCCA | 0.0937 ± 0.037 |
| ACGTGTGG | 0.227 ± 0.071 |
| GTGCCCTA | -0.0334 ± 0.02 |
| AGCGTGAC | 0.117 ± 0.086 |
| AAGTGATC | 0.074 ± 0.034 |
| ACCGATCC | -0.277 ± 0.0028 |
| GGAATAGA | 0.0778 ± 0.075 |
| AATTAATT | 0.213 ± 0.015 |
| AGTTGCAT | 0.287 ± 0.067 |
| ACCGGTGG | -0.147 ± 0.06 |
| CAAAGACA | 0.129 ± 0.0062 |
| CAATAAAA | 0.197 ± 0.038 |
| ACTGAGGA | -0.126 ± 0.025 |
| AATGAAAA | 0.13 ± 0.0019 |
| AGTTTATG | 0.0668 ± 0.014 |
| GCTCCACA | -0.0777 ± 0.035 |
| AGCATGTA | 0.228 ± 0.034 |
| ACATGCAA | 0.16 ± 0.046 |
| AAAAACGA | 0.297 ± 0.0076 |
| CTCTACCC | 0.0459 ± 0.077 |
| AGTCCTAG | -0.0808 ± 0.069 |

| Sequence | PBM 8-mer E-score |
| --- | --- |
| GTCTTAGA | -0.0878 ± 0.12 |
| ATACAGTG | 0.2396 ± 0.0022 |
| GTATAAAA | 0.288 ± 0.072 |
| ATTCGCCA | -0.152 ± 0.018 |
| ACATGCAT | 0.294 ± 0.053 |
| GAGATACA | -0.0288 ± 0.04 |
| AACATAAG | 0.13 ± 0.07 |
| ATAAGGAA | 0.0142 ± 0.076 |
| ATTAGTAA | 0.246 ± 0.00033 |
| ATAAGAAA | 0.141 ± 0.043 |
| ACCTAGCG | -0.048 ± 0.057 |
| CAACTTGG | -0.0581 ± 0.1 |
| CAAACGGC | -0.242 ± 0.0069 |
| ACACGTGA | 0.432 ± 0.055 |
| ATTCACAA | 0.247 ± 0.032 |
| ATGTGTCC | 0.0398 ± 0.026 |
| ACATGTTG | 0.271 ± 0.022 |
| ATATAACC | 0.171 ± 0.041 |
| ACATCACA | 0.221 ± 0.009 |
| GATGCGTA | 0.0917 ± 0.02 |
| ATGTCACA | 0.131 ± 0.002 |
| AATAGAAC | 0.0563 ± 0.077 |
| AACTTGAT | 0.198 ± 0.024 |
| CCTCGACA | -0.0844 ± 0.042 |
| ACGTTTGC | 0.0313 ± 0.0058 |

| Sequence | PBM 8-mer E-score |
| --- | --- |
| CCTTCGCG | -0.228 ± 0.019 |
| AAATGGTA | 0.238 ± 0.096 |
| ACGTGATC | 0.286 ± 0.1 |
| AATAGTAG | 0.0461 ± 0.02 |
| ACTTTTGC | 0.0617 ± 0.018 |
| CCCAGTAG | -0.0372 ± 0.037 |
| GCAGAGCA | -0.187 ± 0.06 |
| ACTGATGG | -0.0638 ± 0.09 |
| AGAACTCC | -0.0617 ± 0.081 |
| CCCCAGTA | 0.0363 ± 0.019 |
| GGGGCCCC | -0.138 ± 0.039 |
| GCCCCAAC | 0.167 ± 0.046 |
| CGATGGAG | -0.153 ± 0.037 |
| CTCATGTA | 0.0357 ± 0.054 |
| ATCTACTC | -0.0945 ± 0.036 |
| ATGTCTAC | -0.0533 ± 0.013 |
| CGCGCTCC | -0.0678 ± 0.11 |
| GAGCCCTA | -0.14 ± 0.018 |
| GCGGATAA | -0.0466 ± 0.033 |
| CCTAAGAA | 0.099 ± 0.038 |
| AGGTCCTA | -0.128 ± 0.083 |
| ATTATATC | 0.247 ± 0.031 |
| ACCAATTA | 0.247 ± 0.095 |
| AGTTCACC | -0.068 ± 0.0075 |
| ACCGCGTC | -0.131 ± 0.011 |

| Sequence | PBM 8-mer E-score |
| --- | --- |
| GAACGAAA | 0.0569 ± 0.079 |
| CAGGCTGG | -0.172 ± 0.05 |
| TACCGGAA | -0.106 ± 0.24 |
| CTATCTAA | 0.0704 ± 0.073 |
| AATACACT | 0.188 ± 0.042 |
| ACGTGGTC | 0.213 ± 0.093 |
| ACCGGCTG | -0.257 ± 0.018 |
| AGCTTGGG | -0.0797 ± 0.022 |
| AAAACATA | 0.165 ± 0.084 |
| AGTTATAT | 0.244 ± 0.012 |
| CAATTTCG | 0.0689 ± 0.083 |
| AGACAATG | 0.0426 ± 0.00081 |
| ACGTGATG | 0.294 ± 0.05 |
| AATCACAT | 0.242 ± 0.066 |
| TCGGAACA | -0.0705 ± 0.069 |
| ATTATTAG | 0.247 ± 0.061 |
| AAAGAAAA | 0.263 ± 0.074 |
| GTAGACTA | -0.0707 ± 0.066 |
| GGAAAGGA | -0.246 ± 0.099 |
| GATGTGAC | -0.206 ± 0.059 |
| CAACAATC | 0.0661 ± 0.052 |
| CAGATCTC | -0.176 ± 0.038 |
| AGTGTGTC | -0.0164 ± 0.029 |
| GATTTCAA | -0.0671 ± 0.11 |
| AAACATAA | 0.246 ± 0.1 |

| Sequence | PBM 8-mer E-score |
| --- | --- |
| ATTATTTA | 0.256 ± 0.072 |
| ATCAACAA | 0.101 ± 0.048 |
| ATGAGACC | -0.0938 ± 0.12 |
| CAAAGCTG | 0.0952 ± 0.083 |
| CCTTTTCA | 0.295 ± 0.091 |
| ACCCGCCC | 0.172 ± 0.024 |
| TACAAAAA | 0.285 ± 0.024 |
| AATATGTA | 0.124 ± 0.0062 |
| CCGAAAAG | 0.0771 ± 0.15 |
| GGCCACTA | 0.0658 ± 0.077 |
| CAAGAAAA | 0.0576 ± 0.13 |
| AATTAACA | 0.244 ± 0.008 |
| CAACTAAG | 0.0637 ± 0.092 |
| ACAAGCTG | -0.103 ± 0.091 |
| ACCCACGC | 0.109 ± 0.027 |
| GTCATACA | 0.118 ± 0.021 |
| CTCTAGTA | 0.118 ± 0.0018 |
| CTCAAACA | 0.079 ± 0.12 |
| GTAATAAC | 0.156 ± 0.072 |
| CAGTCATA | 0.0326 ± 0.1 |
| ATAATGTC | 0.0566 ± 0.18 |
| ACCAGGTG | -0.184 ± 0.13 |
